Experimental data reported in article PMC5540273 (PLoS ONE, 2017).

The molecules below were run on SGK3. Conditions: concentration: 1 μM, replicates: in singlicate; n = 1.
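Also: KINOMEscan kinase panel screen.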

Compound | %Inh
Cc1cccc(Nc2nc(N[C@H]3CCNC3)ncc2C(N)=O)c1.Cl [GSK2197149] | 0%
O=C(Nc1ccccc1F)NC1CCN(c2ccnc(Nc3ccc(F)cc3)n2)CC1 [GSK1379800] | 9%
CN(C)S(=O)(=O)c1cc(-c2ccc3nccc(-c4cccc(S(N)(=O)=O)c4)c3c2)cnc1N [GSK1669921] | 16%
COc1ccc(CNC(=O)NC2CCN(c3ccnc(Nc4ccc(F)cc4)n3)CC2)cc1 [GSK1379788] | 0%
Cl.Cl.NCC(C(=O)Nc1cc(Br)c(-c2ccnc3[nH]ccc23)s1)c1ccccc1 (stereo not shown) [GSK1269851] | 24%
COC(=O)Nc1nc2ccc(Oc3ccc(NC(=O)Nc4cc(C(F)(F)F)ccc4F)cc3)cc2n1C.Cl [GW692089] | 20%
Nc1ncc(-c2cccnc2)c2scc(-c3ccc4c(c3)CCN4C(=O)Cc3ccccc3)c12 [GSK683281] | 10%
Cc1ccc(C(=O)Nc2ccc(Nc3ccnc4cc(-c5nccs5)ccc34)cc2O)cc1.Cl [GW494702] | 0%
Cn1cc(-c2[nH]c3cc(NC(=O)[C@H](N)C4CCCCC4)cc4c3c2C=NNC4=O)cn1 | 99.1%
CCc1ccc(-c2ccc3c(c2)-c2c(cnn2C)S(=O)(=O)N3C)cc1 | 0%
Nc1ncc(-c2ccc3nccc(-c4ccncc4)c3c2)cc1S(=O)(=O)N1CCOCC1 [GSK1627798] | 7%
O=C(Nc1n[nH]c2nc(-c3ccc(O)cc3)ccc12)C1CC1 [SB-710363] | 15%
O=C(O)C(F)(F)F.O=C(O)C(F)(F)F.O=c1[nH]ccc2nc(N[C@@H]3CCCNC3)nc(Nc3ccc(S(=O)(=O)N4CCOCC4)cc3)c12 [GSK2177277] | 99.2%
COc1cccc(NC(=O)NC2CCN(c3ccnc(Nc4cc(OC)c(OC)c(OC)c4)n3)C2)c1 (stereo not shown) [GSK1379763] | 7%
CCS(=O)(=O)c1ccc(OC)c(Nc2nccc(-c3c(-c4cccc(NC(=O)c5c(F)cccc5F)c4)nn4ncccc34)n2)c1 [GSK326180] | 0%
COC(=O)Nc1nc2cc(Oc3ccc(NC(=O)Nc4cc(C(F)(F)F)ccc4F)cn3)ccc2[nH]1.Cl.Cl [GW681170] | 6%
COc1cc(Nc2nccc(N3CCC(NC(=O)Nc4cccc(C(C)=O)c4)C3)n2)cc(OC)c1OC (stereo not shown) [GSK1379753] | 0%
COc1cc(Nc2nccc(-c3c(-c4cccc(NC(=O)c5c(F)cccc5F)c4)nn4ccccc34)n2)cc(OC)c1OC [GSK323521] | 7%
Cl.Cl.NCC(NC(=O)c1cc(-c2ccccc2)c(-c2ccnc3[nH]ccc23)s1)c1ccccc1 (stereo not shown) [GSK1321561] | 15%

Compound | %Inh
Cl.c1ccc(-c2ccc3c(Nc4ccc5[nH]ncc5c4)ccnc3c2)nc1 [GW440137] | 21%
CCn1c(-c2nonc2N)nc2c(C#CC(C)(C)O)ncc(OCCCCN)c21.O=C(O)C(F)(F)F.O=C(O)C(F)(F)F [GSK507274] | 2%
CN1CCN(CCCNc2nccc(-c3c(-c4ccc(F)cc4)nn4cc(C(F)(F)F)ccc34)n2)CC1 [GW621581] | 0%
Cl.Cl.NCC(NCc1ccc(-c2ccnc3[nH]ccc23)s1)c1ccccc1 (stereo not shown) [GSK1321565] | 43%
COc1cc(Nc2ncc3c(C)nc(-c4cc5ccccc5[nH]4)n3n2)cc(OC)c1OC [GW869516] | 1%
Nc1ncnc2c1nc(-c1ccccc1)n2-c1ccccc1 [SKF-97293] | 16%
O=C(Nc1cccc(-c2nn3ccccc3c2-c2ccnc(Nc3cccc(C(F)(F)F)c3)n2)c1)c1c(F)cccc1F [GSK292658] | 8%
CCCCc1nn2ncccc2c1-c1ccnc(Nc2ccc(N3CCN(C)CC3)cc2)n1 [GW684941] | 0%
Fc1ccc(-c2ncn(C3CCNCC3)c2-c2ccnc(Oc3ccc(-c4ccccc4)cc3)n2)cc1 [SB-245391] | 12%
FC(F)(F)c1ccc(/C=C/c2cncnc2Nc2ccc3[nH]c(Cc4ccccc4)nc3c2)cc1 [GW709199] | 0%
CC(=O)N1CCN(c2ccc(Nc3nccc(-c4sc(C(C)C)nc4-c4cccc(NS(=O)(=O)c5cccc(Cl)c5)c4)n3)cn2)CC1 [GSK1660437] | 19%
CC(=O)Nc1nc2cnc(Nc3cc(NC(=O)c4cccc(C5(C#N)CC5)c4Cl)ccc3C)nc2s1 | 0%
NCCCC(NC(=O)c1cc(Br)c(-c2ccnc3[nH]ccc23)s1)c1ccccc1.O=C(O)C(F)(F)F.O=C(O)C(F)(F)F (stereo not shown) [GSK1287544] | 52%
CN(C)Cc1ccc(-c2ccc3c(Nc4ccc(Oc5ccccn5)cc4)ccnc3c2)o1 [GW567148] | 0%
Cn1cc(-c2ccc3c(c2)CCN3C(=O)Cc2cccc(Cl)c2)c2c(N)ncnc21 [GSK2606590] | 0%
O=c1[nH]cc(-c2ccc(N3CCOCC3)cc2)c2sc(-c3cn[nH]c3)cc12 [GSK2276055] | 13%
CN1CCN(Cc2cccc(-c3ccc4c(Nc5ccc(Oc6ccccc6)cc5)ccnc4c3)c2)CC1 [GW578342] | 1%
COc1cccc(-c2ccc3c(NC(=O)C4CC4)n[nH]c3n2)c1 [SB-710903] | 2%
